Assay outcomes deposited in PubChem BioAssay by National Center for Advancing Translational Sciences (NCATS).
TDP1 cell noCPT: qHTS for Inhibitors of human tyrosyl-DNA phosphodiesterase 1 (TDP1): qHTS in cells in absence of CPT; Potency, µM (series often up to 46.2 µM), inactives show at the top dose activity change, negative = growth inhibition, hits mostly inhibitors; DT40 Tdp1-/- hTDP1 cells, no CPT, ATP luminescence, 48 h; 15% of 420,000 active; note: nearly all actives have a fitted effect of over 55% in size
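DT40 Tdp1-/-;hTDP1 cells, no CPT (DMSO vehicle only), 400 cells/well; compounds pin-transferred; ≥48 hr, 37 °C; CellTiter-Glo 30 min RT dark, luminescence read.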
KB-V1 cytotox: kills drug-selected multidrug resistant KB-V1 cells | KB-V1 MDR cells viability, CellTiter-Glo, 72 h | Potency, µM (top dose mostly 46.1 µM), hits mostly cytotoxic | 3.4% of 400,000 active | AID 1347076; note: nearly all actives have a fitted effect of over 60% in size
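Compound-treated KB-V1 multidrug-resistant cells, 72 h, 37 degrees C; viability by CellTiter-Glo. Fitted qHTS curves give the values.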
DT40 TDP1 CPT: DT40-hTDP1 cell growth loss with CPT; chicken DT40 Tdp1-/-;hTDP1 cells + 20 nM CPT, ATP luminescence, 48 h; Potency, µM (series often up to 46.2 µM), for the others: at the highest dose activity change, negative = growth inhibition, most hits filed as inhibitors; 12% of 420,000 active; note: nearly all actives have a fitted effect of over 55% in size
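Cell growth measured by CellTiter-Glo luminescence after a minimum 48 h, 37 C compound exposure with 20 nM CPT in Tdp1-knockout DT40 cells stably expressing hTDP1, seeded 400/well; qHTS titration format.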
KB-3-1 tox: kills parental KB-3-1 adenocarcinoma cells | KB-3-1 viability, CellTiter-Glo ATP luminescence, 72 h | Potency, µM (titrated, usually from 46.1 µM), usual class: cytotoxic | 1.4% of 400,000 active | AID 1347075; note: nearly all actives have a fitted effect of over 60% in size
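Cytotoxicity in the drug-sensitive parental line KB-3-1 was scored as loss of CellTiter-Glo luminescence following 72 h incubation with compound. Values come from curve fitting of normalized concentration-response data.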
HT1080-NT tox: kills 2HG-producing HT-1080-NT fibrosarcoma cells; HT-1080-NT fibrosarcoma viability, CellTiter-Glo ATP luminescence, 48 h; 1.6% of 360,000 active; Potency, µM (highest dose often 46.1 µM), for inactives: at the top dose activity, negative = less viability, most hits filed as cytotoxic;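 note: NT is the 2HG producing partner of a matched IDH1 knockdown line; 0% = DMSO-treated cells and -100% = media-only wells without cells; nearly all actives have a fitted effect of over 55% in size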
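HT-1080-NT fibrosarcoma cells (2HG-overproducing), 750 cells/well in RPMI with 5% FBS, dosed after 2 h and incubated 48 h at 37C. CellTiter-Glo luminescence normalized to DMSO and no-cell wells; concentration-response curves fitted and classed.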
HT1080 IDH1KD tx: HT-1080 IDH1 knockdown cell toxicity (counter line) | HT-1080 IDH1 knockdown viability, ATP luminescence, 48 h | Potency, µM (highest dose often 46.1 µM), for inactives: top-dose activity, negative = toxicity, usual class: cytotoxic | 2% of 360,000 active | AID 686971;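 note: 0% = DMSO wells and -100% = cell-free medium wells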
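After a 2 h attachment period, IDH1KD HT-1080 cells took pin-transferred compound for 48 h at 37 °C; ATP-based luminescence after 10 min room-temperature reagent incubation reported viability.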
* marks the source's active call; other numbers are inactive results; ! = repeats disagree; [ ] = another dose, or the depositor's remark. An excerpt weighted towards active compounds, which were near 19% of everything screened. Calls come from the whole dose curve; as a rule, active = well fitted curve in the direction sought with a large enough effect; inconclusive = small, poorly fitted or top-dose-only effect, or another doubt; inactive = no such curve, though single readings can be large; an effect the other way counts as inactive or inconclusive. Unless noted, % is set by controls: 0 for no effect and ±100 for the full control effect; potency is the fitted concentration of half-maximal effect.

Cc1ccc(OCCSc2nc3ccccc3n2CC(=O)N2CCOCC2)c(C)c1 was read as TDP1 cell noCPT inconclusive, KB-V1 cytotox inactive, DT40 TDP1 CPT inconclusive and KB-3-1 tox inactive.
Screening COc1cc2ccccc2cc1C(=O)Nc1ccc2oc(-c3cc(Br)ccc3Cl)nc2c1 returned TDP1 cell noCPT -19.8%, KB-V1 cytotox inactive, DT40 TDP1 CPT inconclusive and KB-3-1 tox inactive.
Screening O=C(COC(=O)CCC(=O)c1ccc(F)cc1)Nc1ccc(Cl)cn1 returned TDP1 cell noCPT -2.6%, KB-V1 cytotox inactive, DT40 TDP1 CPT -11.4%, KB-3-1 tox inactive, HT1080-NT tox -6.1% and HT1080 IDH1KD tx -6.7%.
Screening COc1cccc(-c2ncc3ccccn23)c1 returned TDP1 cell noCPT inconclusive, KB-V1 cytotox inactive, DT40 TDP1 CPT -4.3%, KB-3-1 tox inactive, HT1080-NT tox -13.7% and HT1080 IDH1KD tx -4.8%.
Screening Cc1ccc(/C=C/c2onc(C)c2S(=O)(=O)N2CCC(C(=O)Nc3ccc(Br)c(C)c3)CC2)cc1 returned TDP1 cell noCPT -23.3%, KB-V1 cytotox inactive, DT40 TDP1 CPT -25.9% and KB-3-1 tox inactive.
`CC(C)C[C@H]1CNC(=S)N1CC1CCN(CC2CCCC2)CC1` gave TDP1 cell noCPT -11.7%, KB-V1 cytotox inactive, DT40 TDP1 CPT -27.9%, KB-3-1 tox inactive, HT1080-NT tox -1.6% and HT1080 IDH1KD tx 6.7%.
Screening CC(=O)Nc1ccc(NC(=O)Cn2cc3c(n2)CCCCC3)cc1 returned TDP1 cell noCPT -2.8%, KB-V1 cytotox inactive, DT40 TDP1 CPT -1.1% and KB-3-1 tox inactive.
COc1ccccc1/C=N/NC(=O)NC12CC3CC(CC(C3)C1)C2 was read as TDP1 cell noCPT inconclusive, KB-V1 cytotox inactive, DT40 TDP1 CPT -2.9%, KB-3-1 tox inactive, HT1080-NT tox -1.2% and HT1080 IDH1KD tx 0.2%.
Screening COCCCNc1nc2c(c(=O)n(Cc3cccc(Br)c3)c(=O)n2C)n1C returned TDP1 cell noCPT inconclusive, KB-V1 cytotox inactive, DT40 TDP1 CPT -29.9%, KB-3-1 tox inactive, HT1080-NT tox -1.6% and HT1080 IDH1KD tx -28.1%.
Screening Cc1nc(Nc2nc(CSc3ccc(Cl)cc3)cc(=O)[nH]2)nc2ccccc12 returned TDP1 cell noCPT inconclusive, KB-V1 cytotox inactive, DT40 TDP1 CPT -25.4%, KB-3-1 tox inactive, HT1080-NT tox 18.4% and HT1080 IDH1KD tx 11.7%.
Cc1ccc(NC(=O)CCNC(=O)c2ccccc2Cl)cc1S(=O)(=O)N1CCCCCC1 was read as TDP1 cell noCPT inconclusive, KB-V1 cytotox inactive, DT40 TDP1 CPT inconclusive, KB-3-1 tox inactive, HT1080-NT tox -7.4% and HT1080 IDH1KD tx -8.1%.
OC(COc1ccc2cc(Br)ccc2c1)CN1CCCC1 (stereo not drawn) was read as TDP1 cell noCPT 23.1µM*, KB-V1 cytotox inconclusive, DT40 TDP1 CPT inconclusive, KB-3-1 tox inconclusive, HT1080-NT tox -28.7%[9.24 µM] and HT1080 IDH1KD tx 12.6µM*.
Screening CCOc1ccccc1CNC(=O)CN1C(=O)CCc2cc(S(=O)(=O)N3CCCCC3)ccc21 returned TDP1 cell noCPT 20.6µM*, KB-V1 cytotox inactive, DT40 TDP1 CPT inconclusive and KB-3-1 tox inactive.
O=C(/C=C/c1ccccc1[N+](=O)[O-])OCC(=O)N1CCN(c2ccccc2)CC1 was read as TDP1 cell noCPT inconclusive, KB-V1 cytotox inconclusive, DT40 TDP1 CPT 20.6µM*, KB-3-1 tox inconclusive, HT1080-NT tox 6.2% and HT1080 IDH1KD tx 2.9%.
Screening Cc1noc(/C=C/c2ccccn2)c1[N+](=O)[O-] returned TDP1 cell noCPT 20.6µM*, KB-V1 cytotox inactive, DT40 TDP1 CPT inconclusive, KB-3-1 tox inactive, HT1080-NT tox -14.8% and HT1080 IDH1KD tx inconclusive.
For CCOC(=O)c1ccc(S(=O)(=O)Nc2ccc(N3CCOCC3)cc2)cc1 the results were TDP1 cell noCPT inconclusive, KB-V1 cytotox inactive, DT40 TDP1 CPT 20.6µM*, KB-3-1 tox inactive, HT1080-NT tox 0.0% and HT1080 IDH1KD tx 0.0%.
Screening CCn1c(CNc2ccc(Cl)cc2)nnc1SCc1ccc(Cl)cc1 returned TDP1 cell noCPT 18.4µM*, KB-V1 cytotox inconclusive, DT40 TDP1 CPT inconclusive, KB-3-1 tox inactive, HT1080-NT tox inconclusive and HT1080 IDH1KD tx inconclusive.
Screening CC1(C(=O)Nc2cccc(OC(F)(F)F)c2)Cc2c(-c3ccc4c(c3)OCO4)ccnc2O1 (stereo not drawn) returned TDP1 cell noCPT inconclusive, KB-V1 cytotox inactive, DT40 TDP1 CPT 20.6µM*, KB-3-1 tox inconclusive, HT1080-NT tox inconclusive and HT1080 IDH1KD tx 16.4µM*.
For Fc1c(F)c(F)c(/C=N/NC(=S)Nc2cccnc2)c(F)c1F the results were TDP1 cell noCPT 18.4µM*, KB-V1 cytotox inactive, DT40 TDP1 CPT inconclusive, KB-3-1 tox inactive, HT1080-NT tox inconclusive and HT1080 IDH1KD tx 16.4µM*.
Screening C/C=C(\C)NNC(=O)Cc1ccc(OC)cc1 returned TDP1 cell noCPT 0.8%, KB-V1 cytotox inactive, DT40 TDP1 CPT -9.2% and KB-3-1 tox inactive.
Screening O=C(Nc1nnc(CSCc2ccc(F)cc2)s1)c1cccc([N+](=O)[O-])c1 returned TDP1 cell noCPT inconclusive, KB-V1 cytotox 4.61µM*, DT40 TDP1 CPT inconclusive, KB-3-1 tox inconclusive, HT1080-NT tox 2.4% and HT1080 IDH1KD tx -0.4%.
For Cc1nn(-c2ccccc2)nc1C(=O)Nc1ccc2c(c1)OCCO2 the results were TDP1 cell noCPT -9.4%, KB-V1 cytotox inactive, DT40 TDP1 CPT -24.8%, KB-3-1 tox inactive, HT1080-NT tox -1.4% and HT1080 IDH1KD tx 3.8%.
For COc1ccc2c(CNC3CCCCCC3)c(C(=O)O)n(Cc3cccc(F)c3)c2c1 the results were TDP1 cell noCPT inconclusive, KB-V1 cytotox inactive, DT40 TDP1 CPT -5.0% and KB-3-1 tox inactive.
For Cc1ccc(/C=C/C(=O)N2CC(C)CC(C)C2)o1 (stereo not drawn) the results were TDP1 cell noCPT 3.26µM*, KB-V1 cytotox inactive, DT40 TDP1 CPT 1.46µM*, KB-3-1 tox inactive, HT1080-NT tox inconclusive and HT1080 IDH1KD tx inconclusive.
For O=C1CC(NS(=O)(=O)c2cccs2)CN1c1cccc(F)c1 (stereo not drawn) the results were TDP1 cell noCPT inconclusive, KB-V1 cytotox inactive, DT40 TDP1 CPT inconclusive, KB-3-1 tox inactive, HT1080-NT tox 13.2% and HT1080 IDH1KD tx 9.2%.
For C[C@@]12C(=O)Nc3ccccc3C(=O)N1[C@H]1c3cc(Br)ccc3OC[C@@H]1[C@@H]2c1ccccc1 the results were TDP1 cell noCPT inconclusive, KB-V1 cytotox inactive, DT40 TDP1 CPT inconclusive, KB-3-1 tox inconclusive, HT1080-NT tox inconclusive and HT1080 IDH1KD tx 5.8µM*.
Screening C/C(=N\NC(=O)c1cc(-c2cccnc2)nc2ccccc12)c1ccc(O)cc1O returned TDP1 cell noCPT 10.3µM*, KB-V1 cytotox inconclusive, DT40 TDP1 CPT 11.6µM*, KB-3-1 tox inconclusive, HT1080-NT tox inconclusive and HT1080 IDH1KD tx inconclusive.
